According to PubChem BioAssay (NCATS):
Results filed as inconclusive are left out. Calls of active or inactive are those of the source. The call rests on the fitted dose curve; in most records, active means well fitted curve in the direction sought with a large enough effect; inconclusive means small, poorly fitted or top-dose-only effect, or another doubt; inactive means no such curve, though single readings can be large; an effect the other way counts as inactive or inconclusive.

Key:
[1] = qHTS of pediatric cancer cell lines to identify multiple opportunities for drug repurposing: Primary screen for A673 cells (AID 1347092); further: nearly all actives have a fitted effect of over 45% in size
Summary of the method: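 48 h compound exposure, A673, 500-1,000 cells/well, 37 degrees C/5% CO2. MIPE: 11-point, 0.78 nM-46 µM; NPC: 8-point, 0.59 nM-46 µM (final). Readout CellTiter-Glo luminescence after 15 min RT.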

[2] = qHTS of pediatric cancer cell lines to identify multiple opportunities for drug repurposing: Primary screen for SK-N-MC cells (AID 1347093); further: series mostly up to about 46 µM
Summary of the method: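 Metabolically active cells were quantified by ATP-dependent luminescence (CellTiter-Glo, 15 min at room temperature) following 48 h treatment. Cells had been plated at 500-1,000 per well and settled for 5 h beforehand.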

[3] = qHTS of pediatric cancer cell lines to identify multiple opportunities for drug repurposing: Primary screen for BT-37 cells (AID 1347094); further: series mostly up to about 57 µM
Summary of the method: (§1)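 Quantitative HTS format: each compound titrated (MIPE 11 points from 0.78 nM, NPC 8 points from 0.59 nM) onto cells plated 5 hours earlier. After 48 h at 37 degrees C, CellTiter-Glo luminescence was recorded.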

[4] = qHTS of pediatric cancer cell lines to identify multiple opportunities for drug repurposing: Primary screen for NB-EBc1 cells (AID 1347095)
Summary of the method: as §1

[5] = qHTS of pediatric cancer cell lines to identify multiple opportunities for drug repurposing: Primary screen for U-2 OS cells (AID 1347096); further: nearly all actives have a fitted effect of over 50% in size
Summary of the method: (§2)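 Cells (500-1,000/well) rested 5 h, then received compounds for 48 h; metabolically active cells were measured by CellTiter-Glo luminescence. Final concentrations spanned up to 46 µM (MIPE, 11-point) or 0.59 nM-46 µM (NPC, 8-point) in primary screens, 11-point in follow-ups.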

[6] = qHTS of pediatric cancer cell lines to identify multiple opportunities for drug repurposing: Primary screen for Saos-2 cells (AID 1347097); further: nearly all actives have a fitted effect of over 40% in size
Summary of the method: as §1

[7] = qHTS of pediatric cancer cell lines to identify multiple opportunities for drug repurposing: Primary screen for SK-N-SH cells (AID 1347098);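 further: DMSO served as neutral control and bortezomib at 2.3 µM as positive control; nearly all actives have a fitted effect of over 65% in size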
Summary of the method: as §2

[8] = qHTS of pediatric cancer cell lines to identify multiple opportunities for drug repurposing: Primary screen for NB1643 cells (AID 1347099); further: nearly all actives have a fitted effect of over 50% in size
Summary of the method: as §1

[9] = qHTS of pediatric cancer cell lines to identify multiple opportunities for drug repurposing: Primary screen for LAN-5 cells (AID 1347100)
Summary of the method: as §2

[10] = qHTS of pediatric cancer cell lines to identify multiple opportunities for drug repurposing: Primary screen for BT-12 cells (AID 1347101); further: nearly all actives have a fitted effect of over 25% in size
Summary of the method: as §2

Measured: Potency

Cn1c([N+](=O)[O-])cnc1COC(N)=O
inactive: all assays above

CC[C@]12CCCN3CCc4c(n(c5ccccc45)[C@@](O)(C(=O)OC)C1)[C@@H]32
inactive: all assays above

CC[C@H](C)[C@H](N)C(=O)O
inactive: all assays above

NC(=O)NS(=O)(=O)c1ccc(N)cc1
inactive: all assays above

COC(=O)c1ccccc1C(=O)c1ccc(OCCN2CCCCC2)cc1
inactive: all assays above

O=C(O)CNC(=O)c1ccccc1I
inactive: all assays above

CN1C(=O)CC(c2ccccc2)C1=O (stereo not drawn)
inactive: all assays above

C[N+](C)(C)CC[N+]1(C)Cc2c(Cl)c(Cl)c(Cl)c(Cl)c2C1
inactive: all assays above

O=C(Cn1ccnc1[N+](=O)[O-])NCc1ccccc1
not listed: [8]
inactive: all other assays above

CCOc1ccc(C(=O)OCCN(CC)CC)cc1
not listed: [8]
inactive: all other assays above

CC(=O)NCc1c(I)c(NC(C)=O)c(I)c(C(=O)O)c1I
not listed: [8]
inactive: all other assays above

C[C@@H]1O[C@@H](OC[C@H]2O[C@@H](Oc3c(-c4ccc(O)c(O)c4)oc4cc(O)cc(O)c4c3=O)[C@H](O)[C@@H](O)[C@@H]2O)[C@H](O)[C@H](O)[C@H]1O
not listed: [8]
inactive: all other assays above

CC(C)=CCC[C@@](C)(O)[C@H]1CC=C(C)CC1
inactive: all assays above

CC(=O)N(CC(O)CO)c1c(I)c(C(=O)NCC(O)CO)c(I)c(C(=O)NCC(O)CO)c1I (stereo not drawn)
inactive: all assays above

Cc1[nH]c(C)c(Cl)c(=O)c1Cl
not listed: [8]
inactive: all other assays above

CC(=O)OC[C@H]1O[C@@](COC(C)=O)(O[C@H]2O[C@H](COC(C)=O)[C@@H](OC(C)=O)[C@H](OC(C)=O)[C@H]2OC(C)=O)[C@@H](OC(C)=O)[C@@H]1OC(C)=O
not listed: [8]
inactive: all other assays above

C[N+]1(C)CCCC(OC(=O)C(O)(c2ccccc2)c2ccccc2)C1 (stereo not drawn)
not listed: [8]
inactive: all other assays above

CC(O)CCCCn1c(=O)c2c(ncn2C)n(C)c1=O (stereo not drawn)
inactive: all assays above

OCC(O)CS (stereo not drawn)
not listed: [8]
inactive: all other assays above

O=C(CCBr)N1CCN(C(=O)CCBr)CC1
not listed: [7]
inactive: all other assays above

CC[N+](C)(CC)CCOC(=O)C1c2ccccc2Oc2ccccc21
inactive: all assays above

C[C@@H](N)C(=O)O
not listed: [8]
inactive: all other assays above

C=CCOc1ccccc1OCC(O)CNC(C)C (stereo not drawn)
not listed: [8]
inactive: all other assays above

COC(=O)c1ccc(O)cc1
not listed: [8]
inactive: all other assays above
